Experimental data taken from PubChem BioAssay (NCI).
The panel holds about 79,000 compounds, 15% with a hit somewhere; the sample as a whole holds those more often. Unmarked numbers belong to inactive results. Active and inactive are the calls of the source. Cut-off read from the data, not from the text of the source: active = growth inhibition above about 70%; inactive = the rest.

How the values were obtained:
[1] = NCI Yeast Anticancer Drug Screen. Data for the rad50 strain (AID 155);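 note: 0% = growth of vehicle-only cultures of the same strain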; conditions: S. cerevisiae rad50 strain growth inhibition; at 50.0 µM; active compounds read high
Outline: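 Readout: growth inhibition relative to vehicle-treated cultures. Compound exposure was carried out in a genetically defined yeast strain deficient in DNA damage repair.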

[2] = NCI Yeast Anticancer Drug Screen. Data for the mec2-1 strain (AID 157); conditions: S. cerevisiae mec2-1 strain, at 50.0 µM, active compounds read high
Outline: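 Readout is yeast growth inhibition, normalised to vehicle-treated controls, in the mec2-1 strain exposed to compound.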

[3] = NCI Yeast Anticancer Drug Screen. Data for the sgs1 mgt1 strain (AID 161);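 note: 0% = growth of cultures given vehicle only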; conditions: S. cerevisiae sgs1 mgt1 strain, at 50.0 µM, active compounds read high
Outline: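 Percent growth inhibition was derived by comparing compound-exposed mutant yeast with vehicle-exposed cultures. The strain carries alterations in DNA damage repair.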

[4] = NCI Yeast Anticancer Drug Screen. Data for the cln2 rad14 strain (AID 165);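 note: 0% = growth equal to vehicle treated cultures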; conditions: S. cerevisiae cln2 rad14 strain, at 50.0 µM, active compounds read high
Outline: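 Relative to vehicle controls, growth inhibition of compound-treated cln2 rad14 yeast was recorded.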

[5] = NCI Yeast Anticancer Drug Screen. Data for the bub3 strain (AID 167); conditions: S. cerevisiae bub3 mutant strain, at 50.0 µM, active compounds read high
Outline: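 Readout: yeast growth inhibition, expressed relative to vehicle-only wells. The test organism is a mutant strain from a panel with lesions in DNA repair or checkpoint genes.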

[6] = NCI Yeast Anticancer Drug Screen. Data for the mlh1 rad18 strain (AID 175); conditions: S. cerevisiae mlh1 rad18 strain growth inhibition; at 50.0 µM; active compounds read high
Outline: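 Test agents were incubated with a yeast strain of defined genotype (DNA damage repair defect). Inhibition of growth was derived by comparison with vehicle-exposed cultures.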

SMILES	growth inhibition [1]	growth inhibition [2]	growth inhibition [3]	growth inhibition [4]	growth inhibition [5]	growth inhibition [6]
N[C@@H](CSSc1ccccc1C(=O)O)C(=O)O	-32.9%	-7.25%	-14.4%	1.85%	0.8%	-10.3%
CN(C)c1noc2c1c(=O)n(C)c(=O)n2C	-27.8%	-9.95%	-11.6%	-12.1%	2.6%	14.8%
O=C(CNC(=O)OCc1ccccc1)NCCNCCNC(=O)CNC(=O)OCc1ccccc1	-26.9%	6.7%	-5.65%	36.2%	8.45%	-0.4%
CC[n+]1nc2ccccc2c(=Nc2ccccc2[N+](=O)[O-])[n-]1	11.8%	13.1%	12.3%	29.4%	25.2%	7.15%
O=C(OCc1ccccc1C1CSCSC1)c1cc(C(=O)OCc2ccccc2C2CSCSC2)c(C(=O)OCc2ccccc2C2CSCSC2)cc1C(=O)OCc1ccccc1C1CSCSC1	5.3%	-17.7%	-10.6%	1.65%	6.1%	-8.8%
C=CCSC(=S)Nc1nc2ccc(C)cc2s1	-19.9%	4.75%	0.25%	0.2%	-2.05%	2.1%
COCc1cc(=O)c(OC)cn1CCO	-40.5%	-17.9%	-25.9%	-63.1%	0%	-5.2%
O=C(c1cc([N+](=O)[O-])cc([N+](=O)[O-])c1)N1CCCC1	-45.8%	-20.7%	-2.75%	-25.1%	16.4%	9.2%
CCOC(=O)c1ccc(-n2nc(C)cc(Cl)c2=O)cc1	1.3%	-11.2%	10.8%	-43%	20.4%	-4.8%
O=c1nc(Oc2ccccc2)nc2ncccn12	47%	26.1%	40.5%	20.2%	50.6%	65%
O=C1CSCCO1	-7.3%	-27.4%	-3.6%	-37%	1.05%	-7%
O=C(NCC1=NCCN1)c1ccccc1	2.3%	-2.7%	-13.7%	12%	6.45%	10.7%
CCOC(=O)SC1=NC(C)=CC(C)(C)S1	2.4%	6.55%	18.6%	-10.9%	-3.7%	-4.7%
CCCCN(CCCC)CC(CC)N(CCCC)CCCC (configuration not stated)	-8.4%	1.8%	-5.7%	-38.6%	10.8%	7.35%
CN(C)c1ccc([N+](=O)[O-])cc1	-76.2%	-24%	-61.6%	-43.1%	-9.2%	-57.4%
c1ccc2c(c1)NC(N1CCCCC1)=Nc1ncncc1-2	14.8%	-8.15%	7.75%	-15.1%	-1.7%	2%
COc1ccc(/C=N/NC(=O)/C(C#N)=C/c2ccc(OC)cc2)cc1	23.1%	19.1%	3.7%	-11.5%	19.4%	16.4%
CCCNc1nc2c(s1)c1c(O)c3c(O)c(C)c4c(c32)C(=O)C(C)(O/C=C\C(OC)C(C)C(OC(C)=O)C(C)C(O)C(C)C(O)C(C)/C=C/C=C(/C)C(=O)N1)O4 (configuration not stated)	8.75%	9.7%	3.2%	10.2%	14.2%	17.3%
COC(=O)CC(C)N(c1cccc(Cl)c1)S(=O)(=O)c1ccc(C)cc1 (configuration not stated)	52.3%	7.1%	76.3% (active)	-30.9%	24.1%	32.5%

SMILES	growth inhibition [1]	growth inhibition [2]	growth inhibition [3]	growth inhibition [4]	growth inhibition [5]	growth inhibition [6]
COc1cc2c(cc1OC)C(=O)/C(=C/c1ccc(N(C)C)cc1)CC2	-39.5%	-58%	-28.9%	-63.7%	-7.2%	-39.8%
Nc1ncnc(N)c1NC(=O)c1ccc(CCc2ccccc2)c(Cl)c1	-3.9%	37.1%	21.6%	-14.2%	4.1%	-4.35%
COC(=O)C1=CCS(=O)(=O)C1	-7.45%	-7.8%	-4.3%	6.1%	15%	-9.5%
Cc1ccc(N2CCN(c3ccc([N+](=O)[O-])cc3)CC2)cc1Cl	-6.15%	7.15%	2.85%	-12.4%	0.15%	-28.3%
CCCCCCCC/C=C\CCCCCCCC(=O)OCCN(CCOC(=O)CCCCCCC/C=C/CCCCCCCC)C(=O)COC(=O)CCCCCCC/C=C\CCCCCCCC	-9.3%	-11.8%	-24.4%	-7.6%	-7.35%	10.7%
Nc1nc(N)c2nc(-c3ccc(N(CCO)CCO)cc3)c(N)nc2n1	-13.1%	-14.8%	-11.9%	-34.9%	3.15%	-15.9%
NC(=O)/C(=N/O)c1ccccc1	-1.85%	13.2%	1.7%	1.25%	-1.2%	-7.6%
CCCCCCCCCCCCCCCCCCCCCCCC	0.1%	2.3%	18.7%	-53%	21.7%	-13.2%
COc1cc2ccc3c[n+]4ccccc4cc3c2cc1OC	9.25%	14.2%	19.9%	19.4%	20.2%	14%
O=C(N/N=C\c1cccc(O)c1)c1ccncc1	1.75%	11.9%	-37.5%	-19.4%	3%	-1.05%
COc1ccc(C2=Nc3cccc4c3N(CCC4)C2c2ccc(OC)cc2)cc1 (configuration not stated)	0.45%	2.45%	3%	7.6%	-2.95%	4.8%
CCCCCC(=O)OC[n+]1ccc2c(C)c3[nH]c4ccc(OC)cc4c3c(C)c2c1	87.8% (active)	91.8% (active)	90.2% (active)	89.3% (active)	87.1% (active)	91.5% (active)
COc1ccc(NC(=O)C(=O)Cc2nc3ccc([N+](=O)[O-])cc3[nH]c2=O)c(OC)c1	9.85%	14.7%	-3.7%	3.95%	6.15%	22.6%
CC(C)C1=C(Cc2ccccc2)C(=O)O/C1=C\c1cc(Cl)c(O)c(Cl)c1	19.9%	8%	24.6%	25.6%	32.5%	-30.9%
COc1cc(O)c(C(=O)C2Cc3ccccc32)c(OC)c1 (configuration not stated)	-20.6%	12.5%	24.1%	21.6%	9.1%	41.8%
O=C(c1ccccc1)N1C(=S)N=C(Nc2ccccc2)C1=Nc1ccccc1	-15.8%	-27.1%	-9.8%	-30.3%	-20.9%	-35.9%
CCOC(=O)NN(C(=O)OCC)C(=C(C1=CCCCC1)N1CCOCC1)N(NC(=O)OCC)C(=O)OCC	-14.4%	4.25%	3.3%	1.9%	-4.8%	-6.5%
CN(Cc1c(O)ccc2ccccc12)Cc1c[nH]c2ccccc12	20.4%	-13.8%	0.5%	-46.5%	6.9%	13.4%
